This is an account of results in article PMC8384837, “Expanding the binding specificity for RNA recognition by a PUF domain”.

Test in all cases: yeast three-hybrid, YBZ-1, SC-Leu-His + 0.5 mM 3-AT, 4 days
Details in all cases: tags: N-Gal4 AD-HA kept; label: inside an RPR1-promoter hybrid RNA with tandem MS2 sites; ssRNA

The target of one assay is PUM1 PUF domain R1-KGR (Homo sapiens, UniProt Q14671 828-1176, S863K;R864G;Q867R). The method in brief:
(§1)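 The interaction score is the log change in how often each variant appears, from input to selection. Frequencies came from PCR-amplified, Illumina-sequenced repeat regions of Pumilio-1 PUF domain libraries grown in strain YBZ-1 (LexA–MS2 coat fusion, HIS3 reporter) alongside matching RNA elements. Input plates were SC-Leu and selection plates were SC-Leu-His + 0.5 mM 3-AT, each for four days, and the log2 calculation used a pseudocount of 1 where a variant was absent.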

The target in the next assay is PUM1 PUF domain R5-DFV (Homo sapiens, UniProt Q14671 828-1176, C1007D;R1008F;Q1011V). The method in brief:
as §1

In another assay the target is PUM1 PUF domain R8-KWA (Homo sapiens, UniProt Q14671 828-1176, N1122K;Y1123W;Q1126A). The method in brief:
as §1

Chain of PUM1 PUF domain R1-KGR (Q14671 828-1176 S863K/R864G/Q867R): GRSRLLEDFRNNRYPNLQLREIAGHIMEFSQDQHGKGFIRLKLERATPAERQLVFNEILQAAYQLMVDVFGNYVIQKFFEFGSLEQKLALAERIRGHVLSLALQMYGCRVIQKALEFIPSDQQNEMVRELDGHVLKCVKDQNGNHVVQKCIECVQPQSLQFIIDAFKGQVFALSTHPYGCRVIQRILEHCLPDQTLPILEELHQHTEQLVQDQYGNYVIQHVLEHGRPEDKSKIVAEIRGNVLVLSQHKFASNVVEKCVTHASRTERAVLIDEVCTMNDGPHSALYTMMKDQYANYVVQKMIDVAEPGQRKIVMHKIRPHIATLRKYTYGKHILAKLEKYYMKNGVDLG
Chain of PUM1 PUF domain R5-DFV (Q14671 828-1176 C1007D/R1008F/Q1011V): as the sequence (Q14671 828-1176 S863K/R864G/Q867R) above, with K36S, G37R, R40Q, C180D, R181F, Q184V counted along it
Chain of PUM1 PUF domain R8-KWA (Q14671 828-1176 N1122K/Y1123W/Q1126A): as the sequence (Q14671 828-1176 S863K/R864G/Q867R) above, with K36S, G37R, R40Q, N295K, Y296W, Q299A counted along it

Regarding “GGCUAGAACUAGUGGAUCCCCCGGCGCCCGGCGGCUCGAGCCCGGGUAAGUGUAAAUCGUCUGCAUGCCGCCGGGCGCCAUGCCUGCAGGUCGACUCUAGAAAACAUG”, in the assay with PUM1 PUF domain R1-KGR, the binding signal is 3.57 log2 enrichment (interaction score). For “GGCUAGAACUAGUGGAUCCCCCGGCGCCCGGCGGCUCGAGCCCGGGUAAGUGUAAAUUGUCUGCAUGCCGCCGGGCGCCAUGCCUGCAGGUCGACUCUAGAAAACAUG”, in the assay with PUM1 PUF domain R1-KGR, the binding signal is 4.34 log2 enrichment (interaction score).

Regarding “GGCUAGAACUAGUGGAUCCCCCGGCGCCCGGCGGCUCGAGCCCGGGUAAGUGUGAAUAGUCUGCAUGCCGCCGGGCGCCAUGCCUGCAGGUCGACUCUAGAAAACAUG”, the binding signal with PUM1 PUF domain R5-DFV was 3.55 log2 enrichment (interaction score). As to “GGCUAGAACUAGUGGAUCCCCCGGCGCCCGGCGGCUCGAGCCCGGGUAAGCGUAAAUAGUCUGCAUGCCGCCGGGCGCCAUGCCUGCAGGUCGACUCUAGAAAACAUG”, in the assay with PUM1 PUF domain R8-KWA, the binding signal was 3.8 log2 enrichment (interaction score).
